Source: PubChem BioAssay AID1626 (SRMLSC, 2009)
The campaign covered roughly 220,000 compounds. About 2,000 (0.91%) were called active. Another 2% or so got no clear call; they are omitted. The list is a sample of the results. Entries with a potency or affinity are not part of this list. A number with no mark means an inactive call. Rule as the data show it: inconclusive = inhibition above about 80% without an active follow-up result; inactive = below that; test concentration not stated here.

test: M. tuberculosis H37Rv growth inhibitors, H37Rv strain (AID 1626); conditions: hits give high values, concentration not given here;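 also: bacteria incubated seven days before Alamar blue readout; 0% = bacteria only wells and 100% = bacteria with antibiotic wells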

Row | Compound | inhibition [%]
1 | Cc1ccccc1C(=O)Nc1nnc(-c2ccncc2)o1 | 1.04
2 | COc1ccc(-c2nnc(NC(=O)C3CC3)o2)cc1 | 14.1
3 | COc1ccc(-c2nnc(NC(=O)C(C)C)o2)cc1 | 28.3
4 | CCSc1nnc(-c2ccc(OC)cc2)o1 | 10.5
5 | COc1ccc(NC(=O)c2cc(Cl)ccc2Cl)c([N+](=O)[O-])c1 | 0.17
6 | COc1ccc(Oc2ccc(NC(=O)c3ccccc3C)cc2)cc1 | 9.33
7 | Cc1ccccc1C(=O)Nc1nnc(-c2cccnc2)o1 | 20.8
8 | Cc1ccc(NC(=O)Nc2nnc(-c3ccccc3)o2)cc1 | 3.09
9 | O=C(N/N=C/c1ccc2c(c1)OCO2)c1cc(-c2ccccc2Cl)nc2ccccc12 | 4.7
10 | CSc1ccc(/C=C/C(=O)OCC(=O)NC(C)C)cc1 | 0.59
11 | O=C(Nc1ccccc1)NC1CCN(Cc2ccccc2)CC1 | -1.63
12 | O=C(Cn1c(=O)n(CC2CCCO2)c(=O)c2ccccc21)c1ccccc1 (stereo not drawn) | 1.39
13 | O=C(CCCSc1nc2sc3c(c2c(=O)[nH]1)CCC3)NCCO | -2.38
14 | O=C(NNC(=O)c1cccnc1)Nc1ccc(Cl)c(Cl)c1 | -1.69
15 | C=CCn1c(SCn2nnc3ccccc3c2=O)nc2scc(-c3cccs3)c2c1=O | -6.52
16 | COc1cc(CCC(O)CC(=O)CCc2ccccc2)ccc1O (stereo not drawn) | -13
17 | O=C(Nc1nnc(-c2cccnc2)o1)c1cccc([N+](=O)[O-])c1 | 74.6
18 | O=C(Nc1nn[nH]n1)c1cccc([N+](=O)[O-])c1 | 2.86
19 | CCOC(=O)CNC(=O)Nc1nnc(-c2ccc(OCC)cc2)o1 | -3.79
20 | COc1ccc(-c2nnc(-c3ccc(OCC(C)C)cc3)o2)cc1 | -2.52
21 | CC(C)(C)c1cc(NC(=O)COc2ccc(Br)cc2)n(-c2ccccc2)n1 | -8.73
22 | COCCCNC(=O)c1ccc(-n2nc(C(F)(F)F)cc2-c2cccs2)cc1 | 2.29
23 | CC1=CC(c2ccc(Cl)cc2)n2nc(NS(=O)(=O)c3ccc(C)cc3)nc2N1 (stereo not drawn) | -12.5
24 | CC1(C)CC(NC(=S)NC2CC2)CC(C)(C)N1 | -4.39
25 | Cc1ccc(Oc2ccc(NC(=O)CCC(=O)OCC(=O)c3cccs3)cc2)cc1C | -2.17

Row | Compound | inhibition [%]
26 | O=C(CCCC(=O)OCC(=O)c1cccs1)Nc1ccc(F)cc1 | -9.65
27 | O=C(c1cccnc1)N1CCC(Oc2ccc(C(=O)N3CCCCO3)cc2)CC1 | 4.71
28 | COCCN(C(=S)Nc1ccc(C)cc1)C(C)c1cccnc1 (stereo not drawn) | -5.81
29 | CCCCCCn1c(CN2CCN(C(=O)OCC)CC2)nc2c1c(=O)n(C)c(=O)n2C | 6.21
30 | O=C(Oc1ccc([N+](=O)[O-])cc1)c1cncc(Br)c1 | 10.3
31 | CCCCCCCOC(=O)c1ccc(OC(=O)c2cccnc2)cc1 | 8.62
32 | CCOc1ccc(OC(=O)c2cccnc2)cc1 | 1.09
33 | CCCCOc1ccc(OC(=O)c2cccnc2)cc1 | 6.86
34 | CCCCCCOC(=O)c1ccc(OC(=O)c2cccnc2)cc1 | 74.1
35 | O=C(Oc1cccc(Br)c1)c1cccnc1 | 13.2
36 | COc1ccc(OC(=O)c2cccnc2)cc1 | 0.67
37 | O=C(Oc1ccc(Br)cc1)c1cncc(Br)c1 | -0.78
38 | Cc1cccc(NC(=O)c2sc(Cl)nc2-c2ccccc2)c1 | 8.83
39 | COc1cccc(CC2(CO)CCCN(Cc3ccc4c(c3)OCCO4)C2)c1 (stereo not drawn) | 4.07
40 | Cc1nc2cc(Cl)c([N+](=O)[O-])cc2s1 | 7.87
41 | CC(C)Oc1ccc(CCc2nnc(SC(C)C(=O)O)n2-c2ccccc2)cc1 (stereo not drawn) | 2.62
42 | CCc1ccccc1N1C[C@@]23C=C[C@@H](O2)C(C(=O)OCC(C)C)[C@H]3C1=O (stereo partly drawn) | -0.48
43 | CCCCn1nc2cc(C(=O)N(CC)c3ccc(OC)cc3)ccc2c1OCC | 0.26
44 | CN(C)c1ccc(C(=S)N2CCN(c3ccc([N+](=O)[O-])cc3)CC2)cc1 | 9.45
45 | COc1cc(NS(=O)(=O)c2ccc(N)cc2)nc(OC)n1 | 14.8
46 | COc1cc(NS(=O)(=O)c2ccc(NC(C)=O)cc2)ncn1 | 6.36
47 | O=C(CCC(=O)OCCCC(F)(F)C(F)(F)F)NC1CCCCC1 | -2.21
48 | COc1ccccc1NC(=O)c1[nH]c(C)c(C(C)=O)c1C | -2.28
49 | Cc1nc(-c2ccccc2)sc1C1(C)CC(c2ccc([N+](=O)[O-])cc2)=NO1 (stereo not drawn) | -6.22
50 | Brc1ccccc1-c1nnc(SCc2nc3ccccc3s2)o1 | 36

Row | Compound | inhibition [%]
51 | CCN(CC)S(=O)(=O)c1cccc(-c2nnc(SCc3nc4ccccc4s3)o2)c1 | 2.86
52 | COc1ccc(/C=C/C(=O)c2ccc(NC(=O)c3cccs3)cc2)cc1OC | 5.93
53 | C/C(=N\NC(=O)CC(C)C)c1ccc(Cl)c(Cl)c1 | -0.71
54 | OC(CNCc1ccc(Cl)cc1)(c1ccccc1)c1ccc(F)cc1 (stereo not drawn) | -2.55
55 | COc1ccc(CNCC(O)(c2ccccc2)c2ccc(Cl)cc2)cc1 (stereo not drawn) | -0.19
56 | Cc1ccc(S(=O)(=O)Nc2c(C)nn(C)c2C)cc1 | -3.98
57 | Cc1cc(C)n(C(=O)CCC(=O)Nc2ccc(C)c(C)c2)n1 | -4.23
58 | Cc1[nH]c2ccccc2c1NC(=O)CN1CCN(c2cccc(C(F)(F)F)c2)CC1 | 8.35
59 | COc1ccc(-c2ncnc(C(F)(F)F)c2-c2csc(C)n2)c(O)c1 | -3.59
60 | O=C(NCc1ccco1)c1ccc(COc2ccc(Cl)cc2)cc1 | 15.4
61 | Nc1ccc(OCc2ccccc2)cc1 | 78.2
62 | O=c1c(C(c2ccc(Cl)cc2)c2c(O)nc3n(c2=O)CCCS3)c(O)nc2n1CCCS2 | -3.6
63 | N#Cc1c(-c2ccc(Cl)cc2)nc2n(c1=O)CCCS2 | -3.54
64 | Cc1sc2nc3n(c(=O)c2c1C)CCCS3 | -3
65 | O=c1c2ccccc2nc2n1CCCS2 | -15.7
66 | COc1ccc(C(=O)NCCNc2ccccc2[N+](=O)[O-])cc1 | -4.94
67 | O=C(COC(=O)Cn1cnc2ccccc21)NCCc1ccc(Cl)cc1 | -3.57
68 | CC1(C)c2[nH]c3ccccc3c2C[C@@H]2C(=O)N(Cc3ccccc3)C(=O)N21 | 2.35
69 | Cc1cccc(CN2C(=O)[C@H]3Cc4c([nH]c5ccccc45)C(C)(C)N3C2=O)c1 | 17.7
70 | C=CCn1c(=O)c2c(C)c(C)sc2n2c(Nc3ccccc3)nnc12 | -3.44
71 | O=C(CNc1cccc(Cl)c1)NNC(=S)NCc1ccccc1 | -0.97
72 | COC(=O)/C=c1/sc2n(c1=O)CCN=2 | -5.21
73 | CSc1ccc(CN2CCCC(CO)(Cc3ccccc3)C2)cc1 (stereo not drawn) | -4.33
74 | Cc1c(C(=O)O)sc2ncn(C)c(=O)c12 | -6.12
75 | Cc1ccc(OCCn2cnc3sc(C(N)=O)c(C)c3c2=O)cc1 | 11.2

Row | Compound | inhibition [%]
76 | CCn1cnc2sc(C(=O)O)c(C)c2c1=O | -6.48
77 | CCn1cnc2sc(C(=O)Nc3ccccc3OC)c(C)c2c1=O | 2.12
78 | Cc1ccc(CC(=O)NCc2ccc3c(c2)OCO3)cc1 | 23.6
79 | O=C(O)C1(P(=O)(c2ccc(Cl)cc2)c2ccc(Cl)cc2)CC1 | 1.34
80 | CCc1ccc(OCC2c3cc(OC)c(OC)cc3CCN2C(=S)NCCOC)cc1 (stereo not drawn) | 0.42
81 | CSc1nnc(CNC(=O)c2ccccc2)n1-c1cccc(C)c1 | -0.55
82 | O=C(O)c1ccccc1N1C(=O)C2C3CCC(C3)C2C1=O (stereo not drawn) | -3.82
83 | CSC1=NCCN1C(=O)c1c(F)cccc1Cl | 1.18
84 | Cc1ccc(S(=O)(=O)N2CCOCC2)cc1C(=O)NCc1ccco1 | -8.9
85 | Cc1cc2ccccc2n1CCNC(=O)COc1ccccc1 | 13.1
86 | O=C(COc1ccc2ccccc2c1)NCCn1ccc2ccccc21 | 9.42
87 | Cc1nn(CC(=O)Nc2ccc3c(c2)nc2n3CCN(C3CCCCC3)C2)c(=O)c2ccccc12 | -1.06
88 | Cc1nn(Cc2ccc(Cl)c(Cl)c2)c(C)c1NC(=O)c1noc2c1CCCCC2 | -6.28
89 | COc1ccc(C(=O)CSc2nnc3ccc(-c4ccccn4)nn23)cc1 | 2.65
90 | CCCc1nc(SCC(=O)c2ccc(F)cc2)c2ccccc2n1 | 8.42
91 | Cc1nc(-c2ccccn2)nc(SCC(=O)N2CCOCC2)c1Cl | 3.81
92 | COc1ccc(C(=O)CSc2nnc(-c3ccccn3)n2Cc2ccco2)cc1 | -7.14
93 | Cc1nc2ccccc2nc1SCC(=O)c1ccccc1 | 8.55
94 | Cn1c(SCC(=O)c2ccc(F)cc2)nc2cccnc21 | 3.26
95 | Cc1ccc(NC(=O)COC(=O)c2ccc([N+](=O)[O-])o2)cc1S(=O)(=O)N1CCCCC1 | 8.45
96 | O=C1c2ccccc2C(=O)N1CN(C(=O)c1ccccc1)c1ccc(O)cc1 | -0.6
97 | Cc1cccnc1CCNC(=O)CCc1nnc(-c2ccccc2)o1 | 5.3
98 | CCCN1CCN(C(=O)c2ccc(Sc3ccc(C)cc3)c(NC(C)=O)c2)CC1 | 3.99
